CHX counter: counter-screen for Shiga toxin inhibitors: cycloheximide protein synthesis inhibition; cell reporter, cycloheximide protein synthesis inhibition counterscreen; max response, %; actives 12% (n = 300,000); AID 2314; in the data active = max response mostly above about 13%, no sharp cut-off; inactive = mostly below about 14%; also: read at 38.3 µM for the half of the compounds with a filed dose; 0% is about no effect
Shiga inhibitor: blocks Shiga toxin action in Vero cells; Vero cells, Shiga toxin protein synthesis inhibition reporter; inhibition, % at 38.7 µM; actives 9.2% (n = 290,000); AID 2315; in the data active = inhibition mostly above about 28%, no sharp cut-off; inactive = mostly below about 43%; also: 0% is about no effect
Pf growth 96h: inhibits malaria parasite growth, 96 h; P. falciparum luciferase reporter growth, 96 h; Potency, µM (series often up to 28.7 µM), without a hit: top-dose activity change, negative = inhibition, usual class: inhibitors; actives 6.9% (n = 320,000); also: potency is read from the fitted curve at half-maximal effect; % is scaled to controls: 0 for no effect and ±100 for the full control effect
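P. falciparum expressing integrated firefly luciferase, in erythrocytes at 2% hematocrit, 0.05% parasitemia, incubated with compounds 96 h at 37 C, 5% CO2. Growth inhibition read as loss of luminescence; two-generation exposure targets delayed-death apicoplast inhibitors.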
HCV inh: blocks hepatitis C virus; Huh7.5.1 HCVcc-Cre infection, luciferase reporter, 44 h; Potency, µM (titrated, usually from 41.8 µM), without a hit: at the highest dose activity change, negative = inhibition, actives largely listed as inhibitors; actives 3.4% (n = 340,000); also: potency is read from the fitted curve at half-maximal effect; % is scaled to controls: 0 for no effect and ±100 for the full control effect
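Cells seeded at 1,000/well and cultured 4 h, then compounds added followed by HCVcc-Cre virus (~0.5 moi). After 44 h further culture, luciferase substrate was added, plates held 15 min at room temperature, and luminescence read for 15 sec.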
Pf growth 48h: P. falciparum growth inhibition at 48 hours (one generation); P. falciparum luciferase growth in erythrocytes, 48 h; Potency, µM (titrated, usually from 28.7 µM), for inactives: at the top dose activity change, negative = inhibition, usual class: inhibitors; actives 5.9% (n = 310,000); also: potency is read from the fitted curve at half-maximal effect; % is scaled to controls: 0 for no effect and ±100 for the full control effect
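First compound was added to culture medium, then infected red cells at 0.1% parasitemia and 2% hematocrit (final). After incubation at 37 C under 5% CO2, luciferase detection reagent was dispensed and light output recorded.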
HCMV antiviral: blocks human cytomegalovirus replication; HFF cells, HCMV-luciferase reporter, 72 h; hits give low values; activity change, negative = inhibition, % at 57.5 µM; actives 4.5% (n = 410,000); AID 1259415; in the data active = activity change below about -60%; inconclusive = no clear call, values can overlap the other calls; inactive = above about -39%; also: % is scaled to controls: 0 for no effect and ±100 for the full control effect
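Two-dose cell screen: HFF monolayers treated with compounds and infected with luciferase-expressing HCMV at 1 PFU/cell, 72 h at 37C, then lysed for luciferase measurement.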
* hit, by the source's call; ? = inconclusive; . = not tested or not shown; [ ] = dose if it differs, or a comment. An excerpt weighted towards active compounds, which were near 21% of everything screened. Unless noted, calls follow the shape of the dose curve; as a rule, active = well fitted inhibition curve with a large enough effect; inconclusive = small, poorly fitted or top-dose-only effect, or another doubt; inactive = no such curve, though single readings can be large or run the other way.

SMILES	CHX counter	Shiga inhibitor	Pf growth 96h	HCV inh	Pf growth 48h	HCMV antiviral
CCOC(=O)C1=C(N)Oc2cc(O)ccc2C1c1ccc([N+](=O)[O-])cc1 (stereo unspecified)	-4	-13	?	-9%	9.3µM*	5
O=C(CSc1nc2[nH]ncc2c(=O)n1-c1ccccc1)N1CCCCCC1	-2	-2	10µM*	.	-21%	.
CCC(=Nc1ccccc1O)C1=C(O)CC(c2ccccc2)CC1=O (stereo unspecified)	11*	34	?	5%	?	-5
O=C(Nn1cnc2ccccc2c1=O)c1c(F)cccc1F	-2	3	3%	17%	13%	0
Cc1ccsc1CN1CCc2nc(Nc3ccccc3)ncc2C1	.	.	.	.	.	55
COc1ccc(OC)c(NC(=O)CN(c2ccccc2OC)S(=O)(=O)c2ccc(C)cc2)c1	.	.	.	.	.	-100*
COc1cc(CN2CCCC(C(=O)c3ccc(C(C)(C)C)cc3)C2)cc(OC)c1O (stereo unspecified)	18*	24	36%	?	6.6µM*	32
CCCCOC(=O)c1sc2nc(C)cc(C)c2c1N	27*	48*	156%	?	136%	.
CC(=O)Nc1ccc(NC(=O)C2=COC3=NC(=O)N(Cc4ccccc4C)CCN23)cc1	.	.	.	.	.	-35
O=C(CSCc1c(Cl)cccc1Cl)NCc1ccco1	-1	2	13µM*	-13%	?	15
CC(NC(=O)c1cc2sccc2n1Cc1ccc(F)cc1)c1ccccc1 (stereo unspecified)	.	.	.	.	.	-85*
Cc1ccc(C(=O)Nc2cnc3sc(C)nn3c2=O)cc1	37*	58*	6%	-1%	93%	97
CC(C)NC(=O)C1(C)CCN1C(=O)c1ccc2c(c1)OCO2 (stereo unspecified)	.	.	.	.	.	-20
CC(=O)c1cnn(-c2ccccc2)c1C	5	7	75%	8%	19%	-24
CCOc1ccc(/C=N/NC(=O)C2CCCC2)c(OCC)c1	10	-6	-33%	-11%	20%	?
CC(C)(C)OC(=O)NNC(=O)c1ccc(Cl)cc1	13*	26	13%	15%	21%	57
COc1ccc(CN2C(=O)C(Cc3ccccc3)Nc3ncnc(N4CCOCC4)c32)cc1 (stereo unspecified)	.	.	?	-6%	?	-11
CCOC(=O)C1CCN(C(=O)COC(=O)/C=C/c2ccc([N+](=O)[O-])cc2)CC1	.	.	.	?	.	46
O=C(Nc1ccccc1)c1ccc(CSc2ccccn2)cc1	36*	63*	304%	?	276%	.
NC(=S)N/N=C1\CC(c2ccc3c(c2)OCCCO3)Oc2ccc(F)cc21 (stereo unspecified)	15	33	?	8.9µM*	?	-14
CC1CCCCC1NC(=O)/C(C#N)=C/c1ccc2c(c1)OCCO2 (stereo unspecified)	14	39*	?	-19%	?	.
O=C(O)c1cccc(-n2cnc3cccnc32)c1	.	.	.	.	.	-14
Cc1ccc(OCCCn2c(-c3ccc(Cl)cc3)nc3ccccc3c2=O)cc1C	.	.	.	.	.	18
Nc1ccn([C@@H]2O[C@H](CO)[C@H](O)C2(F)F)c(=O)n1	.	.	1.5µM*	.	1.9µM*	.
Clc1ccccc1OCCn1cnc2ccccc21	31*	72*	?	.	3%	-36
SMILES	CHX counter	Shiga inhibitor	Pf growth 96h	HCV inh	Pf growth 48h	HCMV antiviral
CC(C)c1ccc(CN(C(=O)c2cc3ccccc3oc2=O)C2CCS(=O)(=O)C2)cc1 (stereo unspecified)	15	-1	.	14%	3%	10
CCOC(=O)c1cc2c(=O)n3ccccc3nc2n(C)c1=NC(=O)c1c(-c2ccccc2Cl)noc1C	.	.	.	.	.	-1
O=C(CCCC(=O)c1ccccc1)NCc1ccccc1	5	-2	-3%	?	29%	50
COc1ccc(-c2cn3ccccc3n2)cc1[N+](=O)[O-]	67*	96*	162%	-29%	147%	79
Cc1cc(C)c(-c2csc(NC(=O)c3n[nH]c(=O)c4ccccc34)n2)c(C)c1	-6	-10	?	?	1%	-73*
CCc1cc2ccc(C)cc2nc1SCC(=O)NNC(=O)c1ccco1	-1	-8	4.7µM*	6%	17%	?
COc1cc(/C=N/N2C(=O)CSC2=S)ccc1O	9	-8	25%	13%	.	-15
CCCC(=O)Nc1ccc(NC(=O)c2ccco2)cn1	18*	27*	8.3µM*	-25%	82%	36
Cc1cccc(Nc2nc(C)cc(C)n2)c1	15*	24*	?	-20%	?	17
CCN1CCN(c2ccc(S(=O)(=O)N3CCCCC3)cc2NC(=O)c2cccc(C(F)(F)F)c2)CC1	.	.	?	?	?	-5
CCc1ccc(N2C(=O)c3sc4nnc(-c5ccccc5)c(=O)n4c3C2=O)cc1	-4	-11	36%	-16%	-9%	-77*
CC[C@@]1(O)C(=O)OCc2c1cc1n(c2=O)Cc2cc3ccccc3nc2-1	-4	4	?	.	?	.
Cc1cccc(C(=O)Nc2ccc3ccccc3c2)c1	52*	92*	296%	?	280%	-102*
Cc1ccc2oc3ccccc3c(=O)c2c1	.	.	.	-24%	.	-26
CC(=O)Nc1sc(-c2ccccc2)nc1-c1ccccc1	-3	18	4.7µM*	11µM*	4%	-37
COc1cc(OC)c(NC(=O)c2ccc(-n3cnc4cccnc43)cc2)cc1Cl	.	.	.	.	.	-27
C#CC1(O)C=CC2C3CCC4=CC(=O)CCC4C3CCC21CC (stereo unspecified)	-2	-6	8.5µM*	5%	?	-24
CC(NC(=O)c1ccc(Br)o1)C1CC2CCC1C2 (stereo unspecified)	-1	-2	1µM*	-2%	-8%	4
Cc1[nH]ccc2cc3nc4ccccc4c3cc12	.	.	.	.	.	-72*
C=C(C)C1CC=C(CN2CCC(O)CC2)CC1 (stereo unspecified)	-5	-11	13%	-10%	.	18
NC(=S)N/N=C/c1ccc(-n2nncc2-c2ccc(Cl)cc2)cc1	-6	11	?	13µM*	0%	.
CC1(C(=O)NS(=O)(=O)c2ccc(C#N)cc2)CCN1C(=O)Cc1cccc2ccccc12 (stereo unspecified)	.	.	.	.	.	6
O=C(CN1CCCCCC1)Nc1cccc2c1OCO2	1	1	1µM*	10%	5%	-19

Compound activity (PubChem BioAssay)
